Shown is part of a subset that was picked to be rich in hits.
RmlCD inh mix – RmlC and RmlD coupled enzyme inhibitors, primary screen, biochemical, 384-well, compound mixtures, retest; RmlC/RmlD coupled enzyme inhibition, 384-well mixture HTS; inhibition, % at 5.5 µM; 110,000 compounds, 0.39% hits; AID 1532, 2009; in the data active means inhibition above about 30%, passing the limit was not always enough; inconclusive means no clear call, values can overlap the other calls
HIV RNase H inh-1 – HIV-1 RT RNase H inhibitors, primary screen, biochemical, fluorescence | Gag-Pol polyprotein (Human immunodeficiency virus type 1 group M subtype B (isolate … | RT-RNase H RNA/DNA duplex cleavage | inhibition, % at 10 µM | 65,000 compounds, 1.9% hits | AID 565, 2006; in the data active means inhibition above about 50%
HIV RNase H inh-2 – HIV-1 RT RNase H inhibitors, retest, confirmation, biochemical. AID 651, 2007. 1,000 compounds, 39% hits. inhibition, % at 10 µM. Recombinant RT RNase H, fluorescent RNA/DNA duplex cleavage. shares compounds with HIV RNase H inh-1; in the data active means inhibition above about 48%; inconclusive means no clear call, values can overlap the other calls
Numbers stand for hits; – = inactive; ? = inconclusive; · = no result given.

SMILES | RmlCD inh mix | HIV RNase H inh-1 | HIV RNase H inh-2
CCCCC(CC)Cn1c2nc3ccccc3nc2c2c(=N)oc(C)nc21 (stereo unspecified) | · | 68 | 65
O=C(NCCO)c1nc(NCCO)c2ccccc2n1 | – | – | ·
COc1ccccc1NC(=O)CSc1nnc(COc2ccc(Cl)cc2)n1Cc1ccco1 | – | – | ·
CCOC(=O)c1nn(-c2ccc(OC)cc2)c(=O)c2c(NC(=O)c3ccco3)scc12 | · | – | ·
COC(=O)c1sc(NC(C)=O)c(C(=O)OC)c1C | – | 58 | –
CCSc1nc2c(c(=O)[nH]c(=O)n2C)n1CC(O)COc1ccccc1C (stereo unspecified) | – | 76 | –
Brc1ccccc1-c1nnc2sc(Cc3ccccc3)nn12 | – | – | ·
Cc1ccccc1OCC(O)Cn1c(SC(C)C)nc2c1c(=O)[nH]c(=O)n2C (stereo unspecified) | – | 67 | –
CC(C)(C)c1cc(C(c2cccnc2)N2CCN(CCO)CC2)cc(C(C)(C)C)c1O (stereo unspecified) | – | 83 | –
CCN(CC)c1nc(N)c2c(N)nc3c(c2c1C#N)CC(c1ccccc1)O3 (stereo unspecified) | – | – | ·
COc1ccc(-c2oc3ncn4nc(Cc5ccccc5)nc4c3c2-c2ccc(OC)cc2)cc1 | – | – | ·
CCOC(=O)c1c(N)n(Cc2ccco2)c2nc3ccccc3nc12 | – | – | ·
CCCCC(=O)Nc1ccc(C(=O)N2CCC(C(=O)OCC)CC2)cc1 | – | · | ·
Cc1ccc(-n2c(N)c(C(=O)N3CCOCC3)sc2=S)cc1 | – | 95 | 76
Cc1c(-c2c(C#N)c(N)nc3c2CCCCCC3)cnn1C | – | · | ·
Cc1c(-c2ccccc2)sc(N)c1C(=O)N1CCOCC1 | – | 85 | –
CC(C)c1ccc(C2CC(=O)N3CN(C)CSC3=C2C#N)cc1 (stereo unspecified) | – | 73 | 65
Cc1ccc2c(c1C)NC(C(=O)O)C1CC=CC21 (stereo unspecified) | – | 96 | 69
CN(C)c1ccc(C2C3C(=O)NC(=O)C3ON2c2ccc(Cl)cc2)cc1 (stereo unspecified) | – | – | ·
C=CCSc1nc2c(cnn2-c2ccc(C)c(C)c2)c(=O)[nH]1 | – | 58 | 59
Cc1cc(C2C(C#N)=C(N)SC(N)=C2C#N)c(C)s1 | · | – | ·
Cc1ccc(C2C(C#N)=C(N)SC(N)=C2C#N)c(C)c1 | – | 83 | –
COc1ccc(Cn2nnnc2C(c2cc3cccc(C)c3[nH]c2=O)N2CCOCC2)cc1 (stereo unspecified) | – | 54 | –
O=C(NCC(=O)N(c1ccc(F)cc1)C(C(=O)NCC1CCCO1)c1ccccc1)c1ccco1 (stereo unspecified) | – | 57 | –
CN1/C(=N\O)c2cccc3cccc1c23 | – | 61 | –
SMILES | RmlCD inh mix | HIV RNase H inh-1 | HIV RNase H inh-2
Cn1c(Cn2cnc3ccccc32)nnc1SCC(=O)CC(=O)Nc1ccccc1 | – | – | ·
COCc1nc2ccccc2n1CCOc1ccccc1OC | – | 80 | –
CC(C)(C)C1=Nn2c(nnc2-c2ccccc2F)SC1 | – | – | ·
CC1CN(C(=O)c2cc3c(s2)CCC3)CC(C)O1 (stereo unspecified) | – | – | ·
COc1ccc(C(=O)Nc2oc(-c3ccccc3)c(-c3ccccc3)c2C#N)cc1OC | – | 62 | ?
CCCN1CCN(CCCNC(=O)Cn2nc(-c3ccccc3)ccc2=O)CC1 | – | – | ·
Cc1cc(NC(=O)c2cc(C3CC3)on2)n(-c2ccccc2)n1 | – | – | ·
CC(C)N(C(=O)CSc1nnnn1C1CCCC1)C(C)C | – | – | ·
CCCC(C(=O)NC1CCCCC1)N(CC1CCCO1)C(=O)CNS(=O)(=O)c1ccc(F)cc1 (stereo unspecified) | – | 58 | –
CNc1sc(C(=O)c2ccc(F)cc2)c(N)c1-c1nc2ccccc2s1 | – | · | ·
COc1ccc([C@@H]2[C@H]3C(=O)N(c4cccc(C(F)(F)F)c4)C(=O)[C@H]3ON2C)cc1 | – | · | ·
CC(C)(C)C1=Nn2c(nnc2-c2ccccn2)SC1 | – | 64 | 70
CCCSc1nc2c(cnn2-c2ccc(Cl)cc2)c(=O)[nH]1 | – | 56 | 67
S=C(c1ccc(-c2ccc(Cl)cc2)o1)N1CCCCC1 | – | · | ·
Cc1cccn2c(=O)c3cc(C#N)c(=O)n(-c4c(C)n(C)n(-c5ccccc5)c4=O)c3nc12 | – | – | ·
N#Cc1c(C(F)(F)F)cc(-c2ccc(Cl)cc2)[nH]c1=O | – | · | ·
O=c1c2ccccc2sn1-c1ccc(S(=O)(=O)N2CCCC2)cc1 | – | 79 | –
COc1ccccc1OCc1nnc(SCC(=O)NCc2ccco2)n1Cc1ccco1 | – | 66 | –
CCC1CC2(C)NC(=O)c3c(sc4c3CC(C)(C)OC4)N2C1=O (stereo unspecified) | · | 79 | 60
CCCCN1Cc2cc(C(=O)c3cc(OC)ccc3O)cnc2NC1=O | – | · | ·
COCCCn1c(=N)c(C(=O)NCc2ccc3c(c2)OCO3)cc2c(=O)n3ccccc3nc21 | – | – | ·
COc1ccc(-c2c(C3=CCCCC3)oc3ccc(-c4ccc5c(c4)OCO5)cc23)cn1 | – | · | ·
CN(c1ccccc1)S(=O)(=O)c1ccc(C(=O)OCC(=O)N2CCOCC2)cc1 | – | – | ·
CC[C@@H]1CC=C[C@H]2[C@H]1C(=O)N(Cc1ccccc1)[C@H]2c1cc(C)ccc1F | – | · | ·
CCOC(=O)C1Nc2c(F)cc(C)cc2C2C=CCC12 (stereo unspecified) | – | · | ·
SMILES | RmlCD inh mix | HIV RNase H inh-1 | HIV RNase H inh-2
CC(=O)c1c(C)[nH]c(C(=O)CSc2nnc(-c3ccccc3)o2)c1C | – | · | ·
Cc1cnn(C(=S)NCC2CCCO2)c1 (stereo unspecified) | – | – | ·
CCCCOC(=O)C1CCCC(C(=O)OCCCC)N1 (stereo unspecified) | – | – | ·
Cc1ccc(NCc2ccccc2O)cc1 | – | · | ·
Cc1nc2c(c(=O)n1CC1CCCO1)c1nc3ccccc3nc1n2Cc1ccc2c(c1)OCO2 (stereo unspecified) | · | – | ·
O=C(c1ccc2c(=O)n3c(nc2c1)CCCCC3)N1CCN(C(c2ccccc2)c2ccccc2)CC1 | – | · | ·
Cc1nc(N)c2c(Cc3cccc4ccccc34)nn(C(C)(C)C)c2n1 | – | · | ·
COC(=O)c1ccc(CSc2nc3c(cnn3-c3ccc(F)cc3)c(=O)[nH]2)o1 | – | – | ·
O=C1C2C3C=CC(CO)(O3)C2C(=O)N1c1ccccc1-c1ccccc1 (stereo unspecified) | – | 61 | –
Cc1cc(NC(=O)c2ccc3c(c2)C(=O)N(C)C3=O)no1 | – | · | ·
CN1CCN(C(=O)C2=C[C@H](C(C)(C)C)C[C@H](OCCCCO)O2)CC1 | – | · | ·
O=C(COc1ccc(Cl)cc1)Nc1nc(-c2ccc(S(=O)(=O)N3CCOCC3)cc2)cs1 | – | · | ·
Cc1cc(C)n(-c2nc3c(c(=O)[nH]c(=O)n3C)n2CC(O)COc2ccccc2C)n1 (stereo unspecified) | – | – | ·
Cc1cc2cc(C(c3nnnn3CC3CCCO3)N3CCCc4ccccc43)c(=O)[nH]c2cc1C (stereo unspecified) | – | 52 | –
CCOC(=O)c1c(C)[nH]c(C(=O)CSc2nc3ccccc3o2)c1C | – | 90 | 69
O=C(O)CC(c1cccc2ccccc12)n1cccc1 (stereo unspecified) | – | · | ·
CCc1cc2c(CN3CCN(C)CC3)cc(=O)oc2cc1O | – | – | ·
CCCCC(NC(C)=O)c1nc2ccccc2n1CCCC (stereo unspecified) | · | – | ·
CN1CCN(Cc2cc(C(C)(C)C)c(O)c(C(C)(C)C)c2)CC1 | – | · | ·
CC(c1ccccc1)C1C(C#N)=C(N)SC(N)=C1C#N (stereo unspecified) | – | – | ·
CC(C)c1ccc(CN2CC(C(=O)O)CC2=O)cc1 (stereo unspecified) | – | · | ·
COc1cc(C)nc(SCC(N)=O)n1 | – | 62 | –

Bioassay records from PubChem.
